Consider 50 compounds from PubChem BioAssay AID2012 (Sanford-Burnham Center for Chemical Genomics, 2009).

The target in the test is Eukaryotic translation initiation factor 4H (Homo sapiens) (UniProt Q15056). In words: human eIF4H binding inhibitors, primary screen, translation initiation inhibitor project, biochemical, uHTS, fluorescence polarization (AID 2012).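 Further: calls also rest on retests at 20 µM and on dose response follow-up.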 To be noted: eIF4H fluorescence polarization binding assay, stronger effect = higher value.

The inhibition is the change of the read-out against control, counted positive when it falls.

Among all 290,000 compounds or so, about 2,700 (0.93%) were called active. How the calls were made is not given here. This excerpt belongs to a sample that is enriched for actives.

Consider `CC1(C)Cc2c(C#N)c(N3CCNCC3)nc(-c3ccco3)c2CS1`, for which the inhibition is, setting by setting: (at 35 µM) 84.6% (active); (confirmation average, at 20 µM) 77.5%. Turning to `O=[N+]([O-])c1cnc2ccc3ccccc3c2c1`, the inhibition (at 35 µM) is 1.5% (inactive). Same read-out and setting: with `Cc1cccc(NC(=O)N2CC3CC(C2)c2cccc(=O)n2C3)c1` (centres undefined) the figure was -1.5% (inactive). Still for that read-out and setting: with `CN1CCC(OC(=O)c2cccc(F)c2)CC1` the figure was -5.1% (inactive).

Take `O=C1NC(=O)N(Cc2ccco2)C(=O)/C1=C\c1cccn1CCOc1ccccc1`: for the setting “at 35 µM”, the inhibition is 49.4% (inactive). The same measure, in the same setting: in the case of `O=c1c2ccccc2nc(/C=C/c2ccc(F)cc2)n1-c1ccccc1O` it was 18.9% (inactive); in that of `CCCCn1c(O)c(C(CC)=NCc2ccco2)c(=O)[nH]c1=O`, 9.5% (inactive); in that of `CN(C)C(=O)Oc1ccc2c(c1)O/C(=C\c1ccccc1)C2=O`, -7% (inactive). The same measure, in the same setting: in the case of `CCC(=NCCc1ccccc1)c1c(O)n(C2CCCCC2)c(=O)[nH]c1=O` it was -8% (inactive); in that of `O=c1[nH]c(=O)n(CCc2ccccc2)c(O)c1/C=N/N1CCOCC1`, 3.3% (inactive).

For the compound `O=C1NC(=O)N(c2ccccc2)C(=O)/C1=C/c1ccc([N+](=O)[O-])s1`, the inhibition was 70.5% (inactive) (at 35 µM) and 22.6% (confirmation average, at 20 µM). For the compound `COc1ccc(CNCCc2c[nH]c3ccccc23)cc1OC`, the inhibition (at 35 µM) was -0.9% (inactive). On the same count and under the same terms, in the case of `CCN1CCN(Cc2cc(OC)c3c(c2)OCO3)CC1` it was 10.2% (inactive); in that of `O=C(O)COc1ccccc1/C=C1\C(=O)NC(=O)N(CCC2=CCCCC2)C1=O`, 94% (active).

Regarding `COc1ccc(N2C(=O)/C(=C/c3ccco3)C(=O)NC2=S)cc1`, the inhibition reads like this: (at 35 µM) 74.6% (active); (confirmation average, at 20 µM) 76.5%. For the compound `Cc1nc2ccccc2c(=O)n1-c1ccc(Cl)cc1Cl`, the inhibition (at 35 µM) is 1.9% (inactive). On the same count and under the same terms, with `Cc1ccc(S(=O)(=O)N(C)c2ccc(C(=O)NCC3(N(C)C)CCCCC3)cc2)cc1` the figure was 0.5% (inactive); with `CC1CCC(N(C)C2CCN(C)CC2)CC1` (centres undefined), -3.9% (inactive). Turning to `CN(C)c1ccc(/C=C2\CC3C4CC=C5CC(O)CCC5(C)C4CCC3(C)C2=O)cc1` (centres undefined), the inhibition runs as follows: (at 35 µM) 3.9% (active); (confirmation average, at 20 µM) 87.3%.

Turning to `Cc1ccc(C2CN(C)CC2C(=O)c2ccc(F)cc2)cc1` (centres undefined), under “at 35 µM”, the inhibition was -1.4% (inactive). The same measure, in the same setting: with `COc1ccc2[nH]c3c(c2c1)CCN[C@H]3C` the figure was -4.1% (inactive); with `CCN1C(=O)C(=Cc2c(C)n(CC(=O)NCC3CCCO3)c3ccccc23)C(=O)N(CC)C1=S` (centres undefined), 48.5% (inactive). `O=C(N/N=C/c1c(O)n(Cc2ccccc2)c(=O)[nH]c1=O)c1ccccc1`: the inhibition reads like this: (at 35 µM) 74.3% (active); (confirmation average, at 20 µM) 67.6%. For `Cc1cc(/C=C2/C(=O)NC(=O)N(Cc3ccco3)C2=O)c(C)n1-c1ccc(C(=O)O)cc1` the same measures were 84% (inactive) and 42.8%. Consider `COc1ccc(N=Cc2c(O)n(C)c(=O)[nH]c2=O)cc1`, for which the inhibition (at 35 µM) is 35.4% (inactive). With `CCC(=NCc1ccco1)c1c(O)n(Cc2ccccc2)c(=O)[nH]c1=O`, the inhibition (at 35 µM) was 67.3% (active) and the inhibition (confirmation average, at 20 µM) is 73.8%.

On to `CC(=NCC1CCCO1)c1c(O)n(-c2ccccc2)c(=O)[nH]c1=O` (centres undefined), for which the inhibition (at 35 µM) is -5.3% (inactive). On the same count and under the same terms, with `CC/C(=N\NC(=O)c1ccccc1O)c1c(O)n(Cc2ccccc2)c(=O)[nH]c1=O` the figure was 43.2% (inactive). Same read-out and setting: in the case of `C=CCN1C(=O)NC(=O)/C(=C/c2ccc(OCC(=O)Nc3ccc(C)cc3)cc2)C1=O` it was -6.2% (inactive); in that of `CC(=O)c1c(O)n(C2CCCCCC2)c(=O)[nH]c1=O`, 82% (active). The same measure, in the same setting: with `Oc1cc2c(cc1CN1CCN(c3ccccc3)CC1)OCO2` the figure was -8.2% (inactive); with `O=c1[nH]c(=O)n(CCc2ccc(F)cc2)c(O)c1/C=N/N1CCCCC1`, -3.1% (inactive); with `COc1cccc(OC)c1C(=O)NC(=S)N1C[C@H]2C[C@H](C1)c1cccc(=O)n1C2`, -6.5% (inactive).

As for `O=C(Cc1ccc(Cl)cc1)NCCN1CCN(C(=O)Cc2ccc(Cl)cc2)CC1`, where the note is “at 35 µM”, the inhibition was -0.4% (inactive). Regarding `COc1cccc(N2C(=O)NC(=O)/C(=C\c3ccc([N+](=O)[O-])s3)C2=O)c1`, the inhibition is, setting by setting: (at 35 µM) 73.8% (active); (confirmation average, at 20 µM) 101%. Regarding `O=C1NC(=O)N(CCc2ccc(F)cc2)C(=O)/C1=C/C=C/c1ccccc1`, for the setting “at 35 µM”, the inhibition was 4.2% (inactive). As for `COc1ccc(CN2C(=O)NC(=O)/C(=C\c3ccc(OC)c(OC)c3OC)C2=O)cc1`, the inhibition was 9% (active) (at 35 µM) and 60.4% (confirmation average, at 20 µM). As for `CCN(CC)C(=O)c1ccc(NC(=O)c2sccc2-c2ccccc2)cc1`, the inhibition (at 35 µM) is -5.8% (inactive). On the same count and under the same terms, with `O=C(N/N=C/c1c(O)n(C2CC2)c(=S)[nH]c1=O)c1ccccc1` the figure was 10.1% (inactive); with `c1ccc(CCNC2CCCCCC2)cc1`, 11% (inactive). Still for that read-out and setting: in the case of `CC(=O)Nc1ccc(C(=O)C(Cc2ccccc2)N(C)C)cc1` (centres undefined) it was -9.3% (inactive); in that of `COc1cccc(C(=O)N2C[C@H]3C[C@@H](C2)c2cccc(=O)n2C3)c1`, 18.7% (inactive). As to `COc1ccc(CNCCc2ccc3c(c2)OCO3)c(OC)c1OC`, the inhibition (at 35 µM) is 18.8% (inactive). On the same count and under the same terms, with `CCCCn1c(=O)c(C(=O)Nc2ccccc2Cl)c(O)c2ccccc21` the figure was -6% (inactive); with `CCCCC(=O)N/N=C/c1c(O)n(CCC2=CCCCC2)c(=O)[nH]c1=O`, 26.1% (inactive); with `CN(C)S(=O)(=O)c1cc(C(=O)N2CCC(C(=O)O)(c3ccccc3)CC2)ccc1Cl`, -1.5% (inactive). Same read-out and setting: in the case of `O=c1[nH]c(=O)n(Cc2ccccc2)c(O)c1/C=N/Nc1c(F)c(F)c(F)c(F)c1F` it was 92.3% (active); in that of `CN(c1ccccc1)c1ccc([N+](=O)[O-])c2nonc12`, 9.8% (inactive); in that of `CCCCC(=O)N/N=C/c1c(O)n(-c2ccccc2)c(=O)[nH]c1=O`, 12.9% (inactive). `Cc1cccc(N2C(=O)NC(=O)/C(=C\c3cnn(-c4ccccc4)c3)C2=O)c1`: the inhibition (at 35 µM) is -2.6% (inactive).
